Screening results (PubChem BioAssay)
This is a sample that favours compounds with a hit; in the whole collection about 11% have one here.
BAZ2B block – inhibitors of human BAZ2B bromodomain | Q9UIF8 | AlphaScreen BAZ2B-H3K14Ac peptide displacement | Potency, µM (top dose mostly 114 µM), inactives show top-dose activity change, negative = inhibition, usual class: inhibitors | 4.4% of 360,000 active | AID 504333; also: % is scaled to controls: 0 for no effect and ±100 for the full control effect; nearly all actives have a fitted effect of over 60% in size
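BAZ2B 50 nM plus b-H3(5-23)K14Ac 50 nM, PBS pH 7.4/0.01% Tween-20, 30 min RT; compound added (max 110 uM), 30 min RT; streptavidin donor/Ni-chelate acceptor beads 10 ug/mL final, 20 min dark; AlphaScreen read.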
L3MBTL1 block – L3MBTL1 (human) inhibition. AID 485360. Potency, µM (highest dose often 57.1 µM), inactives show at the top dose activity, negative = inhibition, hits mostly inhibitors. Q9Y468. 0.66% of 230,000 active. AlphaScreen L3MBTL1–H3K9me1 peptide binding; also: % is scaled to controls: 0 for no effect and ±100 for the full control effect; nearly all actives have a fitted effect of over 60% in size
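L3MBTL1 (50 nM) pre-complexed 30 min with biotinylated H3(1-15)K9me1 peptide (75 nM), then compounds added for 30 min at room temperature; AlphaScreen streptavidin donor/nickel chelate acceptor beads (10 ug/mL final) read after 30 min dark incubation.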
JMJD2A Tudor – inhibitors of human JMJD2A Tudor domain. O75164. Potency, µM (series often up to 114 µM), inactives show at the top dose activity change, negative = inhibition, actives largely listed as inhibitors. AID 504339. 4.4% of 390,000 active. AlphaScreen JMJD2A-Tudor / H3K4me3 peptide binding; also: % is scaled to controls: 0 for no effect and ±100 for the full control effect; nearly all actives have a fitted effect of over 50% in size
G9a inh – G9a (human) methyltransferase inhibition; Q96KQ7; G9a H3K9 monomethylation, AlphaScreen, 2 h; Potency, µM (doses to about 102 µM), for inactives: at the top dose activity, negative = inhibition, most hits filed as inhibitors; 8.8% of 350,000 active; also: % is scaled to controls: 0 for no effect and ±100 for the full control effect; nearly all actives have a fitted effect of over 75% in size
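Readings reflect AlphaScreen signal from monomethyl-H3K9 antibody detection. HMT at 20 nM; substrate b-H3K9 500 nM; cofactor SAM 20 uM; 2 h RT reaction; compounds tested as titrations in qHTS with 15 min preincubation.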
HP1b chromo inh – HP1-beta chromodomain-methylated histone interaction inhibition; P83916; AlphaScreen HP1-beta / biotin-H3K9me3 peptide binding; AID 540317; Potency, µM (titrated, usually from 114 µM), for the others: at the highest dose activity change, negative = inhibition, actives largely listed as inhibitors; 0.56% of 390,000 active; also: nearly all actives have a fitted effect of over 70% in size
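Compound inhibition of the preformed complex between 50 nM HP1-beta and 50 nM biotinylated H3K9me3 peptide was read by AlphaScreen. Buffer was PBS pH 7.4 with 0.01% Tween-20. Incubations ran 30 min at room temperature, with 10 ug/mL donor/acceptor beads.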
* = called active by the depositor; [ ] = dose if it differs, or a comment. Calls follow the shape of the dose curve; as a rule, active = well fitted inhibition curve with a large enough effect; inconclusive = small, poorly fitted or top-dose-only effect; inactive = no such curve, though single readings can be large or run the other way. Potency is read from the fitted curve at half-maximal effect.

How did CCN(CC)S(=O)(=O)c1ccc(N2CCOCC2)c(NC(=O)c2ccco2)c1 do in these assays?
L3MBTL1 block: 0%; JMJD2A Tudor: -11%; HP1b chromo inh: 9%[57 µM]

How did COc1ccc(NC(=O)c2ccc3c(c2)CCN3S(=O)(=O)c2ccc(C)cc2)cc1Cl do in these assays?
BAZ2B block: -5%; JMJD2A Tudor: -10%; G9a inh: -24%[59 µM]; HP1b chromo inh: 4%

How did O=C1CCCC2=C1C1(CCCC1)N=C(Nc1nc3cc(Cl)ccc3o1)N2 do in these assays?
JMJD2A Tudor: -21%

How did CCOc1ccc(NS(=O)(=O)c2ccc3c(c2)NC(=O)CCS3)cc1 do in these assays?
BAZ2B block: -1%; JMJD2A Tudor: -8%; G9a inh: 3%[59 µM]; HP1b chromo inh: 12%

What do the screens show for `NC(C(=O)O)c1ccc(P(=O)(O)O)cc1` (stereo not drawn)?
G9a inh: 21%[59 µM]

What do the screens show for `CN1/C(=C\C=Nc2ccc3ccccc3c2)C(C)(C)c2ccccc21`?
BAZ2B block: -35%; L3MBTL1 block: 0%; G9a inh: 1.8µM*

Results for Cc1cc(/C=N/O)c(C)n1-c1cccc(Cl)c1 ?
BAZ2B block: 50µM*; L3MBTL1 block: -20%; JMJD2A Tudor: inconclusive; G9a inh: 45µM*; HP1b chromo inh: inconclusive

Results for O=C(O)Cc1c[nH]c2ccccc12 ?
JMJD2A Tudor: -30%; HP1b chromo inh: 1%

Results for O=[N+]([O-])c1ccc(C(=Nc2cccc3ccccc23)N2CCOCC2)cc1 ?
BAZ2B block: 50µM*; L3MBTL1 block: -16%; JMJD2A Tudor: inconclusive; G9a inh: 45µM*; HP1b chromo inh: inconclusive

Results for CCOC(=O)N1CCC(N2Cc3cccc(C(=O)NCC4CCN(CC(C)C)C4)c3C2=O)CC1 (stereo not drawn) ?
BAZ2B block: 9%; JMJD2A Tudor: -15%; G9a inh: 50µM*; HP1b chromo inh: 11%

How did CCCn1c(SCC(=O)N(CC)c2c(N)n(Cc3ccccc3)c(=O)[nH]c2=O)nnc1-c1ccncc1 do in these assays?
JMJD2A Tudor: -4%; HP1b chromo inh: 48%

What do the screens show for `CCOc1ccc(/C=C2\SC(=S)N(CCC(=O)O)C2=O)cc1`?
BAZ2B block: -22%; L3MBTL1 block: 5%; JMJD2A Tudor: -23%; G9a inh: 4%; HP1b chromo inh: 10%

How did CC(Oc1ccccc1)C(=O)Nc1cccc(-c2nc3ccccc3[nH]2)c1 (stereo not drawn) do in these assays?
BAZ2B block: 7%; L3MBTL1 block: -1%; JMJD2A Tudor: -5%; G9a inh: 50µM*; HP1b chromo inh: 16%

How did COc1ccc(N2CCN(C(=O)c3csc4ccccc34)CC2)cc1 do in these assays?
BAZ2B block: -30%; L3MBTL1 block: -3%; JMJD2A Tudor: inconclusive; G9a inh: 20µM*; HP1b chromo inh: -25%

How did COC(=O)C1=C(C)N(Cc2ccco2)C(=O)N[C@@H]1c1ccccc1 do in these assays?
BAZ2B block: -37%; L3MBTL1 block: -1%; JMJD2A Tudor: -20%; G9a inh: inconclusive; HP1b chromo inh: 2%

How did CC(=O)N1N=C(c2ccc([N+](=O)[O-])cc2)CC1c1ccccc1Cl (stereo not drawn) do in these assays?
BAZ2B block: inconclusive; L3MBTL1 block: -18%; JMJD2A Tudor: inconclusive; G9a inh: 50µM*; HP1b chromo inh: inconclusive

How did CCCCCCCC/C=C\CCCCCCCC(=O)NCc1ccc(O)c(OC)c1 do in these assays?
G9a inh: 8%[59 µM]

Results for O=C(Nc1ccc(S(=O)(=O)Nc2nccs2)cc1)c1cnc(Cl)c(Cl)c1 ?
BAZ2B block: inconclusive; JMJD2A Tudor: -9%; G9a inh: inconclusive; HP1b chromo inh: 21%

Results for O=C(O)c1cc([N+](=O)[O-])cc([N+](=O)[O-])c1N1CCN(c2cccc(C(F)(F)F)c2)CC1 ?
BAZ2B block: -36%; JMJD2A Tudor: -36%; G9a inh: 56µM*; HP1b chromo inh: -16%

How did Cc1ccc(S(=O)(=O)N2C(=O)[C@@H]3Cc4ccccc4CN3C2=O)cc1 do in these assays?
BAZ2B block: -35%; JMJD2A Tudor: 7.9µM*; G9a inh: 40µM*; HP1b chromo inh: -17%

What do the screens show for `COc1ccccc1OCCN1C(=O)S/C(=C\c2ccco2)C1=O`?
BAZ2B block: inconclusive; L3MBTL1 block: -14%; JMJD2A Tudor: -31%; G9a inh: inconclusive; HP1b chromo inh: -32%

Results for COc1ccc(C(=O)C2CCCN(Cc3cccn3-c3cccnc3)C2)cc1OC (stereo not drawn) ?
BAZ2B block: -27%; L3MBTL1 block: -21%; JMJD2A Tudor: -36%; G9a inh: -46%; HP1b chromo inh: -14%

Results for COc1cc(SC)ccc1C(=O)N1CCN(c2ccccc2F)CC1 ?
BAZ2B block: -20%; L3MBTL1 block: -7%; JMJD2A Tudor: inconclusive; G9a inh: -1%; HP1b chromo inh: -12%

What do the screens show for `CCOC(=O)c1cc(-c2ccc(OC)cc2)n(CCC(=O)NCCc2ccc(OCC)c(OCC)c2)c1C`?
BAZ2B block: -1%; JMJD2A Tudor: -21%; G9a inh: -28%[59 µM]; HP1b chromo inh: 29%

Results for O=C(CN1C(=O)S/C(=C\c2ccc(F)cc2)C1=O)NCCCn1ccnc1 ?
BAZ2B block: inconclusive; JMJD2A Tudor: -23%; G9a inh: 18%; HP1b chromo inh: 42%

Results for COc1ccc(CCNc2nc(-c3ccc(NC(C)=O)cc3)cs2)cc1OC ?
BAZ2B block: inconclusive; JMJD2A Tudor: -34%; G9a inh: inconclusive; HP1b chromo inh: -30%

How did COc1ccc(CN2CCN(C)CC2)cc1OCc1ccccc1 do in these assays?
BAZ2B block: -8%; JMJD2A Tudor: -20%; G9a inh: inconclusive; HP1b chromo inh: 36%

What do the screens show for `CC(C)(C)C1CCc2c(sc(NC(=O)Cn3nnc(-c4ccccc4F)n3)c2C#N)C1` (stereo not drawn)?
BAZ2B block: -22%; JMJD2A Tudor: -25%; G9a inh: 2%[59 µM]; HP1b chromo inh: 5%

How did CCCCn1c(N)c(N(CC(C)C)C(=O)COC(=O)Cc2c(C)nc3ccccc3c2C)c(=O)[nH]c1=O do in these assays?
BAZ2B block: -6%; JMJD2A Tudor: 6%; G9a inh: -3%[12.7 µM]; HP1b chromo inh: 21%

How did COc1ccc2noc3c2c1C(=O)c1ccccc1-3 do in these assays?
JMJD2A Tudor: inconclusive; HP1b chromo inh: -14%

What do the screens show for `COc1cccc(CN2CC(C(=O)NCCc3ccc(C)o3)CCC2=O)c1` (stereo not drawn)?
BAZ2B block: -20%; JMJD2A Tudor: -17%; G9a inh: 40µM*; HP1b chromo inh: -7%

Results for CO/N=C\Cc1oc(=O)c(NC(=O)c2ccccc2)cc1C(=O)OC ?
BAZ2B block: -6%; JMJD2A Tudor: -10%[11.4 µM]; G9a inh: 32µM*; HP1b chromo inh: -5%

How did COc1cccc(CNC(=O)CSc2cc(C)[nH]c(=O)n2)c1 do in these assays?
BAZ2B block: -4%; JMJD2A Tudor: -12%; G9a inh: -3%[59 µM]; HP1b chromo inh: 9%
